Bioassay records: PubChem, several laboratories
Rows were chosen to be rich in hits. Some 4.7% of all compounds tested hit in one or more screens of this group.
DAT uptake mod = human DAT dopamine uptake with cocaine, either direction. Q01959. LLC-PK1 hDAT cells, [14C]-dopamine uptake with cocaine IC80; actives deviate in either direction. B-score at 10 µM. 110,000 compounds, 1.3% hits. AID 449768;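 active = Z score or B-score, a plate-position-corrected score, falls beyond the plate's 99.7% confidence bounds, in either direction; inactive = both scores lie inside the 99.7% bounds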;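 note: scored against the spread of the other compound wells on the same plate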
SDO1 yeast rescue = compounds rescuing growth of sdo1-depleted yeast, bone marrow failure model; S. cerevisiae sdo1-depleted JHY4D growth rescue, OD600 30 h; hits give high values; pdr5 snq2 efflux-pump mutant strain; z-score at 10 µM; 140,000 compounds, 0.21% hits; AID 817;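 active = z-score above 3 at both the 24 hr and the 30 hr optical density reads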;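 note: z-score against mean and SD of all compound wells on the same plate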
Cav32 inh = inhibitors of human Cav3.2 T-type calcium channel | 100,000 compounds, 4% hits | O95180 | Cav3.2-expressing cells, Fluo-4 calcium fluorescence FDSS; hits give low values | AID 449739 | B-score at 10 µM;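 active = single-dose well whose peak fluorescence ratio is a statistical outlier from its plate by either plate-standardised score or position-corrected B-score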
Pyk2 oligo antag = Pyk2 (human) oligomerization antagonism | Q293 cells, Pyk2 FERM NanoBiT luminescence; hits give low values | z-score (the deposit names both 25 µM and 10 µM) | 99,000 compounds, 0.83% hits | AID 1347419;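 active = Z-score of -3 or lower, scaled per plate to the spread of control and sample wells; inactive = z-score above -3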;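 note: negative z-score means lost luminescence so less FERM oligomerization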
Plk1 PBD FP = inhibitors of human Plk1 polo box domain binding; Plk1 PBD phosphopeptide binding, fluorescence polarization; inhibition, %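 (tested at about 20 µM)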; 97,000 compounds, 0.13% hits; AID 693; in the data active = inhibition above about 34%, passing the limit was not always enough
Target sequence (P53350 whole entry, looked up, the tested form may be a part): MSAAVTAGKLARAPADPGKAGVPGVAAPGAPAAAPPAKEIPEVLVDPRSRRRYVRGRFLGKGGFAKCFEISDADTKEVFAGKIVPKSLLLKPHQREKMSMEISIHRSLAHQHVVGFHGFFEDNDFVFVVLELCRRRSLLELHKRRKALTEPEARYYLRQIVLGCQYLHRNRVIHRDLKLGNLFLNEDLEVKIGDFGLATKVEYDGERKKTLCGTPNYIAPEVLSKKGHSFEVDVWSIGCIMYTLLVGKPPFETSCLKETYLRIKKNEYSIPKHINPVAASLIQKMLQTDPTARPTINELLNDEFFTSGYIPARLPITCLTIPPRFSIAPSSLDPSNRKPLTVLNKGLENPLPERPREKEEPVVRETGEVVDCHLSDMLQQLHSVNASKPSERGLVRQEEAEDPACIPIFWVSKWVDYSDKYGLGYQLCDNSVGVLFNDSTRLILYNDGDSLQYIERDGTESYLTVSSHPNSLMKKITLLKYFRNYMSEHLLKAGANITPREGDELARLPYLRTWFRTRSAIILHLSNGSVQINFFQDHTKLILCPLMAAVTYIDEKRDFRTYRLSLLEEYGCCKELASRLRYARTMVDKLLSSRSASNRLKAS
PLK1 kinase inh = blocks human PLK1 kinase activity; P53350; recombinant PLK1 kinase, TR-FRET peptide phosphorylation; inhibition, % at 10 µM; 97,000 compounds, 0.53% hits; AID 619;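 active = inhibition of 50% or more in the single-concentration screen; inactive = inhibition below 50%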;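 note: 0% = DMSO max control and 100% = H-89 dihydrochloride min control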
Numbers without * were called inactive; nt = not tested or not shown.

SMILES	DAT uptake mod	SDO1 yeast rescue	Cav32 inh	Pyk2 oligo antag	Plk1 PBD FP	PLK1 kinase inh
CCCCn1cnc(C(=O)OCC)c1N	nt	1.2	nt	nt	nt	nt
Cc1ccccc1-n1c(SCC(=O)NCc2cccs2)nc2ccccc2c1=O	nt	-0.85	nt	nt	nt	nt
COc1ccc(NC(=O)OCC(C)C)cc1OC	0.95	0.35	0.047	-0.33	8	-4
Cc1cc([N+](=O)[O-])ccc1N(C)C	nt	0.96	nt	nt	nt	nt
CCC1CSC(Nc2ccc(C(=O)/C=C/c3cccc(C)c3)cc2)=N1 (stereo not given)	nt	-0.71	nt	nt	nt	nt
C=CCn1c2ccccc2c2nnc(SCN3C(=O)c4ccccc4C3=O)nc21	-0.015	-1.7	-0.3	-2.4	-26	2
O=C(O)C[C@H]1c2cc(C(F)(F)F)ccc2S(=O)(=O)N1C1CCCCC1	-0.76	nt	1	nt	nt	nt
CC(C)CN1C(=S)SC(C)(C)C1n1oc(=O)n(-c2ccc(Cl)cc2)c1=O (stereo not given)	-0.23	-0.38	-4.1*	0.97	33	-9
O=C(CN1CCN(c2ccccn2)CC1)N1c2ccccc2Sc2ccc(C(F)(F)F)cc21	0.98	-3	-6.2*	0.16	-27	-8
CCNc1nc(NC(C)C)nc(N(C#N)CCOc2ccccc2)n1	-0.36	-1.4	-5*	-2.1	12	-16
Cc1c(C(=O)c2ccc(Cl)cc2Cl)cnc2cc3c(cc12)OCO3	-8.5*	-1.3	-4*	1.1	-1	-8
CC(C)N(Cc1nc(-c2ccccc2)no1)C(=O)CCCN1C(=O)c2ccccc2C1=O	2.4*	-1.9	-1.8	1.4	-6	-11
CC(=O)N(C(C)=O)C1=C(C#N)C2(CCCCC2)Cc2ccccc21	0.03	-0.82	-6.3*	-0.41	2	-6
O=C(Nc1ccc(F)cc1)c1ccccc1S(=O)(=O)c1ccccc1[N+](=O)[O-]	nt	1.7	nt	nt	nt	nt
COc1ccccc1OCC(=O)Nc1oc(-c2ccccc2)c(-c2ccccc2)c1C#N	-0.015	-0.33	-6.9*	-3.7*	-10	-10
COC(=O)c1ccc(NC(=O)c2sc3nc(-c4ccccc4)cn3c2C)cc1	nt	-1.4	nt	-3.8*	8	-3
COC(=O)c1ccccc1NC(=O)c1cccc(NC(=O)c2ccc(Br)o2)c1C	-0.021	-1.6	-5*	0.74	-25	7
O=C1OC(Nc2cc(Br)cc3cccnc23)c2ccccc21 (stereo not given)	nt	0.32	nt	nt	nt	nt
Cc1nn(C)c(Oc2ccccc2)c1CCNS(=O)(=O)c1ccc(Cl)cc1	1.3	-0.75	-6.9*	-1.4	-2	-12
COc1ccc(C(=O)Nc2cc(OC)cc(OC)c2)cc1	1.7*	-0.85	0.34	-0.31	-30	-10
COc1cc(C)c(C(=O)Oc2cc(C)c(C(=O)O)c(O)c2)c(O)c1	0.0066	nt	-4.8*	nt	nt	nt
COCC(C)n1c(C)cc(C(=O)COC(=O)c2oc3ccccc3c2C)c1C (stereo not given)	1.4	0.12	-5.8*	-0.05	5	-8
Cc1cccc(NC(=S)NC(NC(=O)c2ccco2)C(Cl)(Cl)Cl)c1 (stereo not given)	-0.15	-0.37	-6.1*	-1.4	8	-12
CC(C)n1c(SCC(=O)Nc2nc3ccccc3s2)nc2c1c(=O)n(C)c(=O)n2C	-0.5	-0.99	-0.074	-3.7*	-17	-8
CC(C(=O)Nc1sc2c(c1C(=O)NCC1CCCO1)CCC2)N1C(=O)c2ccccc2C1=O (stereo not given)	nt	-0.62	nt	nt	nt	nt
SMILES	DAT uptake mod	SDO1 yeast rescue	Cav32 inh	Pyk2 oligo antag	Plk1 PBD FP	PLK1 kinase inh
COc1ccc(NC(=O)Cn2nc(C(F)(F)F)c3c2CCCC3)cc1OC	0.2	0.1	0.0017	-0.15	-31	0
COc1ccc(CNC(=O)c2noc3c2CCCC3)cc1	-1.4	0.51	-5.4*	0.96	4	-16
CCC(C)(C)n1nnnc1CN1CCC(NC(=O)c2ccc(Br)cc2)CC1	1.8*	-2.3	0.93	0.19	23	-9
Cc1ccc(NC(=O)ON=C2CCCC2)cc1	nt	-2	nt	nt	nt	nt
O=C(c1cc2ccccn2n1)N1CCCC1	nt	0	nt	nt	16	-11
Cc1cccc(OCCCCc2c(C)n[nH]c2C)c1	-0.5	-0.41	-5.8*	-1.4	-21	-13
COc1ccc(C2CC3(CC(C)(C)NC(SC)=N3)Oc3cc(O)cc(C)c32)cc1 (stereo not given)	nt	0.51	nt	nt	nt	nt
Cc1ccccc1NC(=O)N1CCCC(c2nc(-c3ccc(F)cc3)no2)C1 (stereo not given)	3*	-0.83	-2	0.93	28	-6
CCCN(CCC)C(=O)Cn1c(=O)n(CCC(=O)NCCc2ccccc2)c(=O)c2ccccc21	-8*	-0.11	1.9	-0.11	4	-5
COCCNC(=O)CNC(=O)c1nn(-c2ccc(OC)c(Cl)c2)c(=O)c2ccccc12	-6.8*	0.06	0.98	-0.9	-24	-10
CCN(CC)S(=O)(=O)c1ccc(OC)c(NC(=O)COc2ccc3c(C)cc(=O)oc3c2)c1	nt	0.02	nt	1	nt	nt
O=C1CC(c2ccc(Cl)cc2)SC(N(c2ccccc2)c2ccccc2)=N1 (stereo not given)	nt	-0.99	nt	nt	nt	nt
C=C(C)c1cccc(C(C)(C)NC(=O)N2CCCCC2CC)c1 (stereo not given)	0.84	0.71	-4.5*	0.54	-10	-5
COc1cc(OC)cc(C(C(=O)NC2CCCCC2)N(C(=O)c2ccno2)c2ccccc2)c1 (stereo not given)	-0.27	0.68	0.063	-3.6*	4	-8
COc1ccc2cc(CN(Cc3cccnc3)Cc3nnnn3Cc3ccccc3)c(=O)[nH]c2c1	2.2*	0.01	-1.1	nt	-7	7
Cc1ccc(NC(=S)NNC(=O)C2CC2c2ccc(C)cc2)cc1 (stereo not given)	0.35	-0.89	-6.7*	1.6	-3	-15
O=C(Nc1cccc(Cl)c1)c1cnn2cccnc12	-0.8	0.21	-0.085	1	18	60*
N#Cc1cc([N+](=O)[O-])cnc1N(CCO)CCO	nt	0.07	nt	nt	nt	nt
Cc1c(NC(=O)C(C)OC(=O)c2ccc(Cl)nc2)c(=O)n(-c2ccccc2)n1C (stereo not given)	nt	0.2	nt	nt	nt	nt
S=c1[nH]nc(-c2cccc(Cl)c2)n1CCN1CCCCC1	nt	1.2	nt	nt	nt	nt
CCC(=O)NC1(C(F)(F)F)C(=O)Nc2c1c(=O)n(C)c(=O)n2C (stereo not given)	0.47	0.45	2.9*	-0.36	nt	nt
C[C@H]1CCC[C@@]2(O[C@H](CCO)C[C@H](O)[C@H]2O)O1	-0.17	nt	0.55	nt	nt	nt
O=C(/C=C/c1ccc(Cl)cc1)NCCN1CCOCC1	-7.8*	1.3	0.57	-0.06	23	1
